The campaign covered roughly 420,000 compounds. About 50,000 (12%) were called active. Another 26% or so got no clear call; they are omitted. Only a selection was taken, and actives are over-represented in it overall. Unmarked numbers belong to inactive results. Calls follow the shape of the dose curve; as a rule, active = well fitted inhibition curve with a large enough effect; inconclusive = small, poorly fitted or top-dose-only effect; inactive = flat fitted curve, though single readings scatter.
Test: qHTS for Inhibitors of human tyrosyl-DNA phosphodiesterase 1 (TDP1): qHTS in cells in presence of CPT; also: nearly all actives have a fitted effect of over 55% in size
Conditions: chicken DT40 Tdp1-/-;hTDP1 cells + 20 nM CPT, ATP luminescence, 48 h; series mostly up to 46.2 µM; activity change, negative = growth inhibition: at the top concentration
In short: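 Chicken DT40 Tdp1-/- cells complemented with human TDP1, 400 cells/well, exposed to compounds plus 20 nM camptothecin for at least 48 h at 37 C; viability read as ATP content by CellTiter-Glo luminescence.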
With `CC1=NN(C(=O)Cc2ccc(C)cc2)C(O)(c2cccnc2)C1` (stereo not drawn) the “activity change, negative = growth inhibition” value was -20.6%.
With `O=C(NNC(=O)c1ccccc1O)c1ccccc1O` the Potency was 5.17 µM (active).
With `CC(=O)Oc1c2c(c3c(c1CC=C(C)C)O[C@@]14C(=CC5CC1C(C)(C)OC4(C/C=C(\C)C(=O)O)C5=O)C3=O)OC(C)(CCC=C(C)C)C=C2` (stereo partly drawn) the Potency was 2.91 µM (active).
For `COc1cccc(S(=O)(=O)NCc2ccc(C(=O)NCc3ccccn3)cc2)c1`, the Potency was 0.92 µM (active).
With `O=C(Cc1ccccc1)Nc1ccc(C(=O)Nc2ccccc2C(=O)O)cc1` the “activity change, negative = growth inhibition” value was 10.8%.
For `CC(=O)c1cc2c(cc1NC(=O)Cn1nc(-c3ccc(F)cc3)ccc1=O)OCO2`, the “activity change, negative = growth inhibition” value was 3.19%.
In the case of `Cc1nc2ccccc2c(=O)n1-c1ccc(NS(=O)(=O)c2ccc(F)cc2F)cc1`, the “activity change, negative = growth inhibition” value is reported as -12.3%.
In the case of `Cc1cc(C)cc(NS(=O)(=O)c2ccc(F)cc2)c1`, the “activity change, negative = growth inhibition” value is reported as -0.189%.
With `CCCS(=O)(=O)NC(=O)C1(C)CCCN(C(=O)c2cc(C)on2)C1` (stereo not drawn) the “activity change, negative = growth inhibition” value was -2.06%.
For `COc1ccc(S(=O)(=O)N(C)C[C@@H]2Oc3ccc(NS(=O)(=O)c4cn(C)cn4)cc3C(=O)N([C@@H](C)CO)C[C@@H]2C)cc1`, the “activity change, negative = growth inhibition” value was -5.54%.
With `CC(C)NC(=S)N1CCN(S(C)(=O)=O)CC1` the “activity change, negative = growth inhibition” value was 2.05%.
For `Cc1cc(OCC(=O)Nc2c(C)n(C)n(-c3ccccc3)c2=O)ccc1[N+](=O)[O-]`, the “activity change, negative = growth inhibition” value was -3.95%.
For `COc1cccc(-n2c(=O)c3c(C)c(C(=O)N(C)C)sc3n(Cc3cccc(C)c3)c2=O)c1`, the “activity change, negative = growth inhibition” value was -18.9%.
In the case of `CCOc1cc(CNCCN(C)C)c(Cl)cc1OCC(=O)NCCc1ccccc1`, the “activity change, negative = growth inhibition” value is reported as -11.9%.
For `COc1cccc(CNC(=O)c2cc(=O)[nH]c3ccc(S(=O)(=O)N4CCCCC4)cc23)c1`, the “activity change, negative = growth inhibition” value was -21.3%.
In the case of `O=C(COC(=O)C1CC2CCCC(C1)C2=O)NC(=O)c1ccccc1` (stereo not drawn), the “activity change, negative = growth inhibition” value is reported as -16.9%.
In the case of `Cc1nc2scc(-c3cccs3)c2c(=O)n1N`, the “activity change, negative = growth inhibition” value is reported as 0.389%.
In the case of `Cc1ccc(C(=O)Nc2ccc3c(c2)OCCO3)cc1S(=O)(=O)N1CCOCC1`, the “activity change, negative = growth inhibition” value is reported as -6.96%.
For `Cn1c(=O)n(C)c2cc(C(=O)Nc3ccc(Br)cc3)ccc21`, the “activity change, negative = growth inhibition” value was -17.5%.
For `COc1cccc(NC(=O)CN(C)C(=O)CSC(=S)N2CCCC2)c1`, the “activity change, negative = growth inhibition” value was 2.73%.
In the case of `COCCNC(=S)N(CCc1c(C)[nH]c2ccc(C)cc12)Cc1cccnc1`, the “activity change, negative = growth inhibition” value is reported as -23.2%.
For `O=S1(=O)CSCS(=O)(=O)C1`, the “activity change, negative = growth inhibition” value was -1.82%.
With `COc1cccc(N(CC(=O)N2CCc3ccccc3C2)S(C)(=O)=O)c1` the Potency was “inactive”.
In the case of `C[C@H](CO)N1C[C@H](C)[C@H](CN(C)CC2CC2)Oc2ccc(NC(=O)CCN3CCOCC3)cc2C1=O`, the “activity change, negative = growth inhibition” value is reported as 9.49%.
For `CN1CCC[C@@H]1CCO[C@](C)(c1ccccc1)c1ccc(Cl)cc1`, the Potency was 21.1 µM (active).
With `CCOC(=O)c1cc(NC(=O)c2cccnc2)ccn1` the “activity change, negative = growth inhibition” value was 1.21%.
For `CCCCn1c(SCC(=O)NCC2CCCO2)nc2ccc(N3CCOCC3)cc2c1=O` (stereo not drawn), the “activity change, negative = growth inhibition” value was -16.2%.
With `CCC(C)(C)NC(=O)CN(C(=O)CCC(=O)Nc1cc(C)ccn1)c1ccc2c(c1)OCCO2` the “activity change, negative = growth inhibition” value was 4.29%.
With `COc1ccc(C(CNC(=O)COc2ccc([N+](=O)[O-])cc2)N2CCCCC2)cc1` (stereo not drawn) the “activity change, negative = growth inhibition” value was -15.2%.
In the case of `COC(=O)c1sc2ncccc2c1OCc1ccc(Cl)cc1Cl`, the “activity change, negative = growth inhibition” value is reported as -28.6%.
With `COc1ccc(CCNC(=O)c2cc(-c3ccc4c(c3)OCO4)on2)cc1OC` the “activity change, negative = growth inhibition” value was -10.1%.
For `Cc1cc(Nc2ccc(C)c(C)c2)n2ncnc2n1`, the “activity change, negative = growth inhibition” value was -9.95%.
In the case of `NC(=O)c1ccccc1N=Cc1ccc2ccccc2c1`, the Potency is reported as 20.6 µM (active).
For `O=C1/C(=C/c2ccc(F)cc2)SC(=S)N1NS(=O)(=O)c1ccccc1`, the “activity change, negative = growth inhibition” value was -3.85%.
In the case of `CC(C)CCNC(=O)c1[nH]c(C(F)(F)F)nc1-c1ccccc1`, the “activity change, negative = growth inhibition” value is reported as -24.5%.
With `CC(C)N(Cc1ccccc1)C(=S)Nc1ccc(OC(F)F)cc1` the “activity change, negative = growth inhibition” value was -3.09%.
In the case of `CC(=O)NC(=S)Nc1ccc(NC(=S)NC(=O)c2ccc([N+](=O)[O-])cc2)cc1`, the “activity change, negative = growth inhibition” value is reported as 18.6%.
In the case of `O=C(CN(C(=O)CNC(=O)c1cccs1)c1cccc(F)c1)NC1CCCCC1`, the “activity change, negative = growth inhibition” value is reported as 3.13%.
With `O=C(NCCc1ccc(Cl)cc1)c1ccc2c(c1)N(Cc1ccc(F)cc1)C(=O)CS2` the Potency was 20.6 µM (active).
For `Cc1ccc(S(=O)(=O)Oc2ccc(/C=N/NC(=O)c3ccncc3)cc2)cc1`, the “activity change, negative = growth inhibition” value was -2.8%.
For `Cc1sc2nc(CSCC(=O)Nc3c(Cl)cccc3Cl)[nH]c(=O)c2c1C`, the Potency was 7.31 µM (active).
`CC(Oc1ccccc1)C(=O)N[C@@H]1C(=O)N2[C@@H]1SC(C)(C)[C@@H]2C(=O)O` (stereo partly drawn) gave an activity change, negative = growth inhibition of 6.19% [at 21.1 µM].
With `COc1cc(OC)cc(-c2nc3nc(C)c(CCC(=O)Nc4ccc(C)cc4)c(C)n3n2)c1` the “activity change, negative = growth inhibition” value was -9.57%.
For `COc1ccc(Cc2nc3ccc(C(=O)NCc4ccccc4Cl)cc3o2)cc1`, the Potency was 16.4 µM (active).
In the case of `CCCSc1nc2[nH]ncc2c(=O)[nH]1`, the “activity change, negative = growth inhibition” value is reported as -6.23%.
With `O=C(CC1C(=O)NCCN1Cc1ccc(-c2ccccc2)cc1)NCc1ccncc1` (stereo not drawn) the “activity change, negative = growth inhibition” value was -29.6%.
For `O=C(CSc1nnc(SCc2ccc(Cl)cc2)s1)N/N=C/c1ccccc1Cl`, the Potency was 18.4 µM (active).
With `Cc1ccc(S(=O)(=O)N2CCN(C(=O)CN3C(=O)NC(C)(c4ccc(Cl)cc4)C3=O)CC2)c(C)c1` (stereo not drawn) the Potency was 23.1 µM (active).
With `Cc1oc2ccc(O)c(CN3CCC(C)CC3)c2c1C(=O)Nc1ccccc1` the Potency was 14.6 µM (active).
In the case of `O=C(COC(=O)CNC(=O)c1ccco1)Nc1ccc(F)cc1`, the “activity change, negative = growth inhibition” value is reported as 4.84%.
With `COCCNS(=O)(=O)c1cc(-c2nn3c(C)nnc3c3ccccc23)ccc1C` the “activity change, negative = growth inhibition” value was -19.3%.
In the case of `O=C(Nc1ccccc1-c1ccccc1)c1ccccc1[N+](=O)[O-]`, the “activity change, negative = growth inhibition” value is reported as -5.27%.
In the case of `Cc1csc2nc(O)c(C(=O)NCCN3CCOCC3)c(=O)n12`, the “activity change, negative = growth inhibition” value is reported as 4.88%.
With `CC(C)Sc1nnc([C@H](Cc2ccccc2)NC(=O)OC(C)(C)C)o1` the “activity change, negative = growth inhibition” value was 9.14%.
With `CCOC(=O)c1cc(NC(=O)c2cccnc2)cc(C(=O)OCC)c1` the “activity change, negative = growth inhibition” value was -8.88%.
In the case of `O=C(NCCc1ccccc1)c1ccc(OCCOc2ccccc2)cc1`, the “activity change, negative = growth inhibition” value is reported as 0.389%.
With `O=C(Cc1ccccc1)Nc1cccc(NC(=O)c2ccccc2)c1` the “activity change, negative = growth inhibition” value was -4.48%.
In the case of `COc1cccc(N2CC(NS(=O)(=O)c3ccc(Cl)cc3)CC2=O)c1` (stereo not drawn), the “activity change, negative = growth inhibition” value is reported as -12.5%.
For `CC(=O)c1cccc(-n2nnnc2SCC(=O)NNC(=O)C2CCCCC2)c1`, the “activity change, negative = growth inhibition” value was 7.58%.
In the case of `COC(=O)CSc1nc2ccccc2c(=O)n1Cc1ccccc1`, the “activity change, negative = growth inhibition” value is reported as 0.481%.
With `CCc1nc2c(OCC(N)=O)cccn2c1N(C)C(=O)c1ccc(OC)cc1` the “activity change, negative = growth inhibition” value was -52.9%.
With `CCOc1ccc(N2C(=O)Nc3ccccc3C2(O)C(=O)NCc2ccco2)cc1` (stereo not drawn) the Potency was “inactive”.
For `CCCNC(=O)C1(C)CCN(Cc2csc(-c3ccc(Cl)cc3)n2)C1` (stereo not drawn), the Potency was 23.1 µM (active).
% is scaled to controls: 0 for no effect and ±100 for the full control effect; potency is read from the fitted curve at half-maximal effect.
